Test [1] can be described thus: ATG_CRE_CIS: Attagene CIS-FACTORIAL HepG2 Assay for human cAMP Responsive Element (CRE) binding protein 3 (AID 2282926). Particulars: HepG2 CRE cis-reporter, Attagene multiplexed mRNA; actives raise or lower the signal. The method, boiled down: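 Assay format: transient reporter transfection of HepG2, 24 h treatment, total RNA isolation with DNase I step. Reporter abundance read by fluorescence after PCR and capillary separation; DMSO-normalised gain or loss fitting.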

The target in test [2] is CCAAT/enhancer-binding protein beta (Homo sapiens) (UniProt P17676). The test can be described thus: ATG_C_EBP_CIS: Attagene CIS-FACTORIAL HepG2 Assay for human CCAAT/Enhancer Binding Protein (C/EBP) beta (AID 2282927). Particulars: HepG2 Attagene cis-factorial transcription factor reporter; actives raise or lower the signal. The method, boiled down:
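Endogenous C/EBPb-driven reporter transcripts measured in transfected human HepG2 cells at 24 h via RT-PCR and capillary electrophoresis of labelled fragments. Activity fitted in both directions relative to DMSO baseline.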

Test [3] can be described thus: ATG_CMV_CIS: Attagene CIS-FACTORIAL HepG2 Assay for human CMV (Internal Marker) (AID 2282928).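 Note: endpoint acts as a background internal control marker rather than a target.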 Particulars: HepG2 CMV promoter reporter, transcription factor profiling; actives raise or lower the signal. Summed up:
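24 h chemical treatment, HepG2 with transient multi-reporter transfection; RNA → oligo(dT) RT → PCR → 6-FAM extension → HpaI digest → CE fluorescence. Bidirectional fit, DMSO negative control.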

Test [4] addresses Aryl hydrocarbon receptor (Homo sapiens) (UniProt P35869). The test can be described thus: ATG_Ahr_CIS: Attagene CIS-FACTORIAL HepG2 Assay for human Aryl Hydrocarbon Receptor (Ahr) (AID 2282930). Particulars: HepG2 AhR cis-factorial reporter transcription; actives raise or lower the signal. The method, boiled down:
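Reporter mRNA levels, quantified by RT-PCR and fluorescent capillary electrophoresis, reflect endogenous AhR transcriptional activity in HepG2 cells carrying transfected cis-promoter reporter constructs. Readout at 24 h post-dose; gain or loss fitted against DMSO baseline.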

The nature of test [5]: ATG_AP_1_CIS: Attagene CIS-FACTORIAL HepG2 Assay for human Activator Protein 1 (AP-1) (AID 2282931). Particulars: HepG2 Attagene cis-factorial AP-1 reporter mRNA; actives raise or lower the signal. The method, boiled down:
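HepG2 cells transiently transfected with cis-element-driven multiplex reporter units; 24 h compound exposure. Reporter mRNA quantified by RT-PCR, FAM-labelled fragments resolved by capillary electrophoresis; bidirectional fit versus DMSO baseline.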

Test [6] can be described thus: ATG_BRE_CIS: Attagene CIS-FACTORIAL HepG2 Assay for human Bone Morphogenetic Protein (BMP) Response Element (BRE) (AID 2282933). Particulars: HepG2 BMP response element reporter, Attagene transcription factor profiling; actives raise or lower the signal. The method, boiled down: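 Read-out: reporter mRNA induction quantified by RT-PCR and capillary electrophoresis after 24 h chemical exposure of transfected HepG2 cells. Endogenous factor activity on the BMP response element; gain or loss fitted against DMSO baseline.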

Test [7] concerns the target Retinoic acid receptor alpha (Homo sapiens) (UniProt P10276). The test can be described thus: ATG_DR5_RAR_CIS: Attagene CIS-FACTORIAL HepG2 Assay for human Retinoic Acid Receptor Alpha (RARE), DR5 submotif (AID 2282934). Particulars: HepG2 Attagene cis-factorial RARE DR5 reporter, mRNA; actives raise or lower the signal. Summed up:
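Reporter transcripts from a DR5-regulated unit, measured via RT-PCR plus capillary electrophoresis, reflect endogenous RAR activity in transiently transfected human HepG2 liver cells. Exposure lasted 24 h; gain or loss of signal scored against DMSO.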

Test [8] addresses Transcription factor E2F1 (Homo sapiens) (UniProt Q01094). The test can be described thus: ATG_E2F_CIS: Attagene CIS-FACTORIAL HepG2 Assay for human E2F Transcription Factor 1 (AID 2282935). Particulars: HepG2 Attagene cis-reporter, E2F reporter RNA transcripts; actives raise or lower the signal. The method, boiled down: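 Fluorescent RT-PCR products, digested with HpaI for 2 h at 37 C, are separated by capillary electrophoresis. Source RNA comes from transfected HepG2 cultures treated for 24 h.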

Test [9] can be described thus: ATG_E_Box_CIS: Attagene CIS-FACTORIAL HepG2 Assay for human Enhancer Box (E-box) (AID 2282936). Particulars: HepG2 E-box cis-reporter transcription, actives raise or lower the signal. Summed up: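 Fluorescent reporter fragments separated by capillary electrophoresis gave the signal; mRNA came from HepG2 cells transfected with cis-element reporters and treated 24 h. Curves fitted bidirectionally relative to DMSO controls.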

Test [10] is described as follows: ATG_M_61_CIS: Attagene CIS-FACTORIAL HepG2 Assay for M61 Transcription Factor (Internal Marker) (AID 2282937). Particulars: HepG2 Attagene CIS-FACTORIAL M61 internal marker reporter; actives raise or lower the signal. The method, boiled down: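 HepG2 cells transiently transfected with cis-element-driven multiple reporter transcription units, dosed for 24 h. Reporter mRNA measured by RT-PCR, 6-FAM primer-extension labelling, HpaI digestion and capillary electrophoresis; bidirectional fit versus DMSO baseline.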

A short description of test [11]: ATG_EGR_CIS: Attagene CIS-FACTORIAL HepG2 Assay for human Early Growth Response 1 (EGR1) (AID 2282938). Particulars: HepG2 Attagene CIS-FACTORIAL EGR reporter mRNA; actives raise or lower the signal. Summed up: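 HepG2 cells transiently transfected with cis-promoter-driven multiplexed reporter transcription units; reporter mRNA measured 24 h after compound dosing by RT-PCR, 6-FAM primer extension, HpaI digestion and capillary electrophoresis. Bidirectional fit versus DMSO baseline.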

The nature of test [12]: ATG_M_19_CIS: Attagene CIS-FACTORIAL HepG2 Assay for M19 Transcription Factor (Internal Marker) (AID 2282939). Particulars: HepG2 Attagene CIS-FACTORIAL M19 internal marker reporter; actives raise or lower the signal. Summed up: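 Readout: fluorescent reporter-transcript fragments by capillary electrophoresis after RT-PCR. Human HepG2 liver cells carried transfected MRTU constructs reporting endogenous transcription-factor activity; exposure 24 h. Gain or loss of signal fitted relative to DMSO.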

The nature of test [13]: ATG_ERE_CIS: Attagene CIS-FACTORIAL HepG2 Assay for Estrogen Response Element (ERE) (AID 2282940). Particulars: HepG2 ERE cis-reporter, Attagene RNA transcript; actives raise or lower the signal. The method, boiled down: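 Readout: reporter mRNA induction by RT-PCR, FAM-labelled primer extension, HpaI digestion and capillary electrophoresis, 24 h after dosing transfected HepG2 cells. Endogenous transcription factors act on cis-element-regulated reporters. Gain or loss fitted against DMSO.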

Test [14] in a line: ATG_Ets_CIS: Attagene CIS-FACTORIAL HepG2 Assay for human Erythroblast Transformation Specific (ETS) (AID 2282941). Particulars: HepG2 ETS cis-reporter transcription, actives raise or lower the signal. Summed up: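 Cis-regulated reporter mRNA induction in HepG2 (transient transfection), 24 h exposure, RT-PCR plus capillary electrophoresis detection; DMSO serves as negative control and baseline.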

Test [15] has as its target Hepatocyte nuclear factor 3-beta (Homo sapiens) (UniProt Q9Y261). The experiment in a line: ATG_FoxA2_CIS: Attagene CIS-FACTORIAL HepG2 Assay for human Forkhead box A2 (FOXA2) (AID 2282942). Particulars: HepG2 cis-reporter transcription factor activity, 24 h; actives raise or lower the signal. The method, boiled down:
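HepG2 cells transiently transfected with multiple cis-regulated reporter transcription units, dosed for 24 h. Reporter mRNA measured by RT-PCR, 6-FAM labelling, HpaI digestion and capillary electrophoresis; bidirectional fitting against DMSO baseline.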

The nature of test [16]: ATG_FoxO_CIS: Attagene CIS-FACTORIAL HepG2 Assay for human Forkhead box O (FoxO) (AID 2282943). Particulars: HepG2 Attagene cis-reporter, FoxO element, mRNA; actives raise or lower the signal. The method, boiled down:
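Endogenous transcription factor activity read from multiplexed cis-promoter reporter transcripts in transiently transfected HepG2, 24 h after dosing. Reporter RNA measured via RT-PCR plus capillary electrophoresis of FAM-labeled products; gain or loss relative to DMSO.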

A short description of test [17]: ATG_GATA_CIS: Attagene CIS-FACTORIAL HepG2 Assay for human GATA Binding Protein (AID 2282944). Particulars: HepG2 GATA cis-element reporter, Attagene multiplex mRNA; actives raise or lower the signal. The method, boiled down: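 Read-out: fluorescent reporter mRNA fragments resolved by capillary electrophoresis after RT-PCR. Human liver HepG2 cells carried transiently transfected cis-regulated reporter constructs; chemicals incubated 24 h; gain or loss of signal fitted relative to DMSO.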

Test [18] in a line: ATG_GLI_CIS: Attagene CIS-FACTORIAL HepG2 Assay for human Zinc Finger Protein GLI1 (AID 2282945). Particulars: HepG2, Attagene cis-factorial reporter mRNA, GLI element; actives raise or lower the signal. Summed up: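 Bidirectional curve fits relative to DMSO, using reporter mRNA levels from RT-PCR plus capillary electrophoresis. Cells were HepG2 transiently carrying cis-regulated reporter constructs, harvested 24 h after dosing.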

Test [19] can be described thus: ATG_AP_2_CIS: Attagene CIS-FACTORIAL HepG2 Assay for human Activator Protein 2 (AP-2) (AID 2282932). Particulars: HepG2 AP-2 cis-reporter, Attagene transcription factor profiling; actives raise or lower the signal. Summed up: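 Transiently transfected HepG2 cells are exposed to chemical for 24 h. Reporter transcripts are then measured as fluorescence following RT-PCR and capillary separation, and gain- or loss-of-signal is fitted relative to DMSO.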

A short description of test [20]: ATG_DR4_LXR_CIS: Attagene CIS-FACTORIAL HepG2 Assay for human Liver X Receptor (LXR), DR4 submotif (AID 2282929). Particulars: HepG2 Attagene DR4 cis-reporter, mRNA transcription; actives raise or lower the signal. The method, boiled down: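 HepG2 cells transiently transfected with cis-promoter-driven multiplexed reporter units (DR4 element) were dosed for 24 h. Reporter mRNA was quantified by RT-PCR, fluorescent primer extension, HpaI digestion and capillary electrophoresis; bidirectional fitting versus DMSO baseline.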

Activity calls are given as the source filed them. Rule for the calls: active = hit-call score of the fitted dose curve at least 0.9, where 1 is the maximum; inactive = score below 0.9.

Sequence of Aryl hydrocarbon receptor (Homo sapiens) (P35869 whole entry, looked up): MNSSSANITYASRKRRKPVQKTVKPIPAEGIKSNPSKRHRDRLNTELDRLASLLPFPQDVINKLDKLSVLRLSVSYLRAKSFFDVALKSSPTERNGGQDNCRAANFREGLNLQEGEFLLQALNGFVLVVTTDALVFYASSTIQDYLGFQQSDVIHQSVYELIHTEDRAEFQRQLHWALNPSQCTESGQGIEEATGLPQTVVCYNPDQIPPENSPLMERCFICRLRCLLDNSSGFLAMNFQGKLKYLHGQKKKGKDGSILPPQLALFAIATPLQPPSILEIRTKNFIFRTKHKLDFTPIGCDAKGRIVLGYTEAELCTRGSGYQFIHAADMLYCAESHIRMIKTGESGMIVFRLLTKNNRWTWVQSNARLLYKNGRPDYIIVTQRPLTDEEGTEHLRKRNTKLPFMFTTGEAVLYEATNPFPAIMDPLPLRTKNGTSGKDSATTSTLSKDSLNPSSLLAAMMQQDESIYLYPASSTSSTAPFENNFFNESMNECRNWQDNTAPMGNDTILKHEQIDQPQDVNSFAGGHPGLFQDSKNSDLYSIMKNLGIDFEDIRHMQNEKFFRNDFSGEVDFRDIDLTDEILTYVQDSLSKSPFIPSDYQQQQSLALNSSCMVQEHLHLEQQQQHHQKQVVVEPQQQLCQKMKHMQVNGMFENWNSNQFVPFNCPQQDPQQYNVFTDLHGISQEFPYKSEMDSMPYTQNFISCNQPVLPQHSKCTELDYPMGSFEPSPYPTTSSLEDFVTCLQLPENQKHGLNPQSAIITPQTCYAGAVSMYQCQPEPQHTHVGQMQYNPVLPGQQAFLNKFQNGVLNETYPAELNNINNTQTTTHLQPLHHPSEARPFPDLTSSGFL
Sequence of Retinoic acid receptor alpha (Homo sapiens) (P10276 whole entry, looked up): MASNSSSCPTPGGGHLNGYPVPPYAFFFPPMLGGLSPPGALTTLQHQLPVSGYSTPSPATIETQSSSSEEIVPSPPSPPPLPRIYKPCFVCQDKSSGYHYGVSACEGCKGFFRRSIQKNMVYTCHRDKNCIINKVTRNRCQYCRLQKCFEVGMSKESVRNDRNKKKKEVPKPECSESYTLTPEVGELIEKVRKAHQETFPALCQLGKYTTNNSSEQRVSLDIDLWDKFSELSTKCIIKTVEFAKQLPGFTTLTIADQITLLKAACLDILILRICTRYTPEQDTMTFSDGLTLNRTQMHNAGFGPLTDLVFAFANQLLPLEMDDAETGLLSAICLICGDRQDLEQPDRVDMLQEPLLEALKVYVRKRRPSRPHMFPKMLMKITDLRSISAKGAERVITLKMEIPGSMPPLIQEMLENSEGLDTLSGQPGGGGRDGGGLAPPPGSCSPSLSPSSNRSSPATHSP
Sequence of CCAAT/enhancer-binding protein beta (Homo sapiens) (P17676 whole entry, looked up, the tested form may be a part): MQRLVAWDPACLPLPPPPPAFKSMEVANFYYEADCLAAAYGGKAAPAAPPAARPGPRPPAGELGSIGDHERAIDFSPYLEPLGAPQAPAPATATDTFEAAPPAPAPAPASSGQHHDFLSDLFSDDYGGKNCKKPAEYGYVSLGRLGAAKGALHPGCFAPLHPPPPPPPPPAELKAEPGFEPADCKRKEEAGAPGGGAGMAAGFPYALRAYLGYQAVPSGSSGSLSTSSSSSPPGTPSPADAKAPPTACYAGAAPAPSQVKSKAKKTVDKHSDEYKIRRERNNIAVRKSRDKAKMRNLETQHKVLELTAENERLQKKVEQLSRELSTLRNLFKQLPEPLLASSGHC
Sequence of Transcription factor E2F1 (Homo sapiens) (Q01094 whole entry, looked up): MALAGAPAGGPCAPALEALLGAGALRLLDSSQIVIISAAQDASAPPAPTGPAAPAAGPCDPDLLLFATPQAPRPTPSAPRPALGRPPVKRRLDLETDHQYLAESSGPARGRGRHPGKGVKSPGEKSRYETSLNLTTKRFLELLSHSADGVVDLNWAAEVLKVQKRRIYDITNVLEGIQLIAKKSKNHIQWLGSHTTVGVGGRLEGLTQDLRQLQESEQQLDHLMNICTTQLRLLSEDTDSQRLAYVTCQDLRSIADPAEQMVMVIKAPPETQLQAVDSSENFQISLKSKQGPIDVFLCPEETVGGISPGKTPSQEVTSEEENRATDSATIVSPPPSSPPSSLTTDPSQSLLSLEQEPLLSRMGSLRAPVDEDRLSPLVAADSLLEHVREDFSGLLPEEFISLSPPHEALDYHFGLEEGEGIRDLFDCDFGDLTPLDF
Sequence of Hepatocyte nuclear factor 3-beta (Homo sapiens) (Q9Y261 whole entry, looked up): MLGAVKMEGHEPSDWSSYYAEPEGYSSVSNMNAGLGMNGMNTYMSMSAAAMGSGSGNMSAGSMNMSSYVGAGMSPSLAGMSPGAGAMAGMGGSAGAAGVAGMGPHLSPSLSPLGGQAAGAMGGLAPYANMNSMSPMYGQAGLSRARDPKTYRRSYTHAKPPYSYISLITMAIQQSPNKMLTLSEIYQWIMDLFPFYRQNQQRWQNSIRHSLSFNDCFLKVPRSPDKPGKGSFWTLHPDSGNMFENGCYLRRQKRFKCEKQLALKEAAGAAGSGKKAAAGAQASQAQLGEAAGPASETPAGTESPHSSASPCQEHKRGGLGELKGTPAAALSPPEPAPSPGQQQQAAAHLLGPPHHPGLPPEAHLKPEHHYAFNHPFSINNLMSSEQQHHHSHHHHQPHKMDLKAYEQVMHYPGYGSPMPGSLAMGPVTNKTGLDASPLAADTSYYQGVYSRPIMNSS

Regarding `CCC(C)C=O` (stereo not given), the compound was classed as inactive in test [1], in test [2], in test [3], in [4], in [5] and in test [6]. Further, the call in test [7], in test [8], in test [9], in test [10], in [11] and in test [12] was inactive. Also, the call in test [13], in test [14], in test [15], in test [16], in test [17] and in [18] was inactive.
With `CC(C)=CCCC(C)C=O` (stereo not given), the compound was called inactive in [1], in test [2], in test [3], in [4], in [5] and in test [19]. For the same compound, the result in test [6], in test [7], in test [8], in [9], in test [10] and in test [11] was inactive. For the same compound, the result in [12], in [13], in test [14], in test [15], in test [16] and in [17] was inactive. The result in test [18] was inactive.
For `CC(CC=O)CCCC(C)(C)O` (stereo not given), the compound was classed as inactive in test [1], in test [2], in test [3], in [20], in test [5] and in test [19]. Also, the result in [7], in test [8], in test [9], in [10], in test [11] and in test [12] was inactive. Moreover, the compound was classed as inactive in test [13], in test [14], in test [15], in test [16], in test [17] and in test [18].
Broadly, the AC50 is the concentration giving half of the maximal activity seen. For `C=CCOc1c(Br)cc(Br)cc1Br`, the outcome in [1], in test [2], in [4], in test [5], in test [19] and in test [7] was inactive. The call in test [8], in test [10], in test [11], in test [12], in [14] and in [15] was inactive. For the same compound, the result in [16], in test [17] and in test [18] was inactive. In addition, the half-maximal activity concentration (AC50) in test [3] was 35.1 µM (active); in test [13] it was 27.7 µM (active).
In the case of `CC(=O)C=CC1C(C)=CCC(C)C1(C)C` (stereo not given), the compound was classed as inactive in test [1], in [2], in [3], in [20], in test [5] and in test [19]. Further, the call in test [6], in [8], in test [9], in [10], in test [11] and in test [12] was inactive. The compound was classed as inactive in test [13], in test [14], in test [15], in [17] and in test [18].
For `COCC(C)N` (stereo not given), the call in [1], in test [2], in test [3], in test [4], in [5] and in test [19] was inactive. Besides, the outcome in test [6], in test [7], in test [8], in test [9], in test [10] and in [11] was inactive. The compound was classed as inactive in [12], in [13], in [14], in test [15], in [17] and in test [18].
Regarding `CC(=O)[C@H]1[C@H](C#N)C[C@H]2[C@@H]3CC=C4C[C@@H](O)CC[C@]4(C)[C@H]3CC[C@@]21C`, the outcome in test [1], in test [2], in test [3], in test [4], in test [5] and in test [19] was inactive. For the same compound, the compound was classed as inactive in test [6], in test [7], in test [8], in test [9], in test [10] and in test [11]. Further, the outcome in test [12], in test [13], in test [14], in test [16], in [17] and in [18] was inactive.

For the origin of these results see PubChem BioAssay (EPA / NIEHS).
